A selection: hits, their analogues and other compounds. The true share with any hit is near 12%.
BAZ2B inh = BAZ2B (human) inhibition | AID 504333 | Potency, µM (highest dose often 114 µM), inactives show at the top dose activity change, negative = inhibition, most hits filed as inhibitors | 4.4% of 360,000 active | AlphaScreen BAZ2B-H3K14Ac peptide displacement; note: % is set by controls: 0 for no effect and ±100 for the full control effect; nearly all actives have a fitted effect of over 60% in size
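Complex of BAZ2B and biotin-H3K14Ac (50 nM apiece) forms over 30 min at RT, then faces library compounds up to 110 uM for another 30 min; AlphaScreen beads added, 20 min dark incubation, luminescence read.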
JMJD2A Tudor = inhibitors of human JMJD2A Tudor domain; O75164; AlphaScreen JMJD2A-Tudor / H3K4me3 peptide binding; AID 504339; 4.4% of 390,000 active; Potency, µM (doses to about 114 µM), inactives show at the top dose activity change, negative = inhibition, actives largely listed as inhibitors; note: % is set by controls: 0 for no effect and ±100 for the full control effect; nearly all actives have a fitted effect of over 50% in size
Sfp inh = Sfp phosphopantetheinyl transferase inhibition; Biochemical Sfp PPTase activity, qHTS; Potency, µM, without a hit: largest response in the series, negative = inhibition, hits mostly inhibitors; Q9F4F7; 3.5% of 310,000 active; AID 1490;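 note: the enzyme is Sfp with the accession as filed and its product quenches rhodamine fluorescence; 0% = enzyme reaction without inhibitor and -100% = no enzyme wells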
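Reaction rates are the 30-min fluorescence difference (ex 525, em 598 nm) in wells containing 15 nM Sfp, 5 uM rhodamine-CoA and 12.5 uM BHQ-2-YbbR at pH 7.6 with 10 mM MgCl2.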
HP1b binding inh = inhibitors of HP1-beta chromodomain binding to methylated histone tails; P83916; 0.56% of 390,000 active; AlphaScreen HP1-beta / biotin-H3K9me3 peptide binding; Potency, µM (highest dose often 114 µM), for the others: at the top dose activity change, negative = inhibition, most hits filed as inhibitors; note: nearly all actives have a fitted effect of over 70% in size
Target sequence (P83916 whole entry, looked up): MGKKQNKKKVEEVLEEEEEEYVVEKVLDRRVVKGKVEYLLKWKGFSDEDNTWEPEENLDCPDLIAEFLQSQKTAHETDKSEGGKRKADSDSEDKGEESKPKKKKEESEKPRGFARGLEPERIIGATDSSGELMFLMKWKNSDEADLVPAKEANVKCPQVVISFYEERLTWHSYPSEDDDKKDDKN
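HP1-beta protein (50 nM final) preincubated 30 min at room temperature with biotinylated H3(1-18)K9me3 peptide (50 nM) in PBS pH 7.4, 0.01% Tween-20, then compound added for 30 min. AlphaScreen streptavidin donor/nickel chelate acceptor beads (10 ug/mL final), 30 min dark, luminescence read.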
G9a inh = inhibitors of human histone lysine methyltransferase G9a; Q96KQ7; G9a H3K9 monomethylation, AlphaScreen, 2 h; Potency, µM (doses to about 102 µM), for inactives: at the highest dose activity, negative = inhibition, usual class: inhibitors; 8.8% of 350,000 active; AID 504332; note: % is set by controls: 0 for no effect and ±100 for the full control effect; nearly all actives have a fitted effect of over 75% in size
Target sequence (Q96KQ7 913-1193 limits assumed): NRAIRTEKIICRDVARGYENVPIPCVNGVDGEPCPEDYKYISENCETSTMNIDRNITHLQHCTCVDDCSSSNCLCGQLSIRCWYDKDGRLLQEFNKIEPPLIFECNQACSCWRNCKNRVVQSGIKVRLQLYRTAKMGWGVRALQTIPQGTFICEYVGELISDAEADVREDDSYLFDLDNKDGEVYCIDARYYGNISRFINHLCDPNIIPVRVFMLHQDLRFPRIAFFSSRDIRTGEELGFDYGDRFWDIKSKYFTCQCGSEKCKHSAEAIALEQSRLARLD
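Quantitative HTS format: methyltransferase activity on a biotin-tagged H3K9 peptide is measured by AlphaScreen, using a rabbit anti-monomethyl-H3K9 antibody with streptavidin donor and anti-IgG acceptor beads. Final levels are 20 nM enzyme, 500 nM peptide, 20 uM SAM; 2 h RT.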
* marks the source's active call; other numbers are inactive results; u = inconclusive; x = no result shown; ! = a repeat was not active; [ ] = dose if it differs, or a comment. Calls come from the whole dose curve; as a rule, active = well fitted curve in the direction sought with a large enough effect; inconclusive = small, poorly fitted or top-dose-only effect, or another doubt; inactive = no such curve, though single readings can be large; an effect the other way counts as inactive or inconclusive. Potency is the fitted concentration of half-maximal effect.

SMILES	BAZ2B inh	JMJD2A Tudor	Sfp inh	HP1b binding inh	G9a inh
O=[N+]([O-])c1ccc2c(c1N1CCCCC1)=NC1(CCCCC1)[N+]=2[O-]	35µM*	u	25µM*	40µM*	50µM*
CCOc1cc(C2C(C(=O)N3CCOCC3)=C(C)NC3=C2C(=O)CCC3)ccc1O (stereo unspecified)	7%	-15%	7%	5%	-40%[59 µM]
O=C(Nc1ccccc1Cl)C1CC(=O)N(Cc2ccco2)C1 (stereo unspecified)	3%	-11%	x	40%	17%[59 µM]
Cc1cccc(NC(=O)CSc2nc(=O)n(Cc3ccccn3)c3c2CCC3)c1C	-4%	-3%	x	9%	9%[59 µM]
COc1ccc(/C=C2\SC(=S)N(CCC(=O)NCCCn3ccnc3)C2=O)cc1	25µM*	16%	7%	44%	56µM*
Nc1ccc(C(=O)O)cc1[N+](=O)[O-]	-14%	5%	12%	63%	-4%
c1ccc(C2(CNc3ccccn3)CCCC2)cc1	9%	-10%	0%	29%	50µM*
Cc1oc2ncn(C)c(=O)c2c1C(=O)Nc1ccccn1	0%	-4%	x	39%	-1%[59 µM]
CC[C@]12c3[nH]c4cc(-c5ccco5)ccc4c3CCN1C(=O)[C@@H](CC(=O)NCCCOC)C[C@@H]2C(=O)N1CCN(C(=O)c2ccco2)CC1	x	u	x	13%	x
CCSC1=N/C(=C\c2ccc(-c3ccccc3[N+](=O)[O-])o2)C(=O)S1	7.9µM*	u	u	10µM*	46%[0.501 µM]
NC(=S)NN=C1CCCCCCCCC1	x	-19%	x	4%	x
O=C(CCCn1c(=S)[nH]c2ccsc2c1=O)NCCc1ccccc1	-1%	7%	2%	40%	10µM*
COC(=O)c1ccc(N2C(=O)CC(SCC(=O)Nc3ccc(OC)cc3)C2=O)cc1 (stereo unspecified)	0%	-9%	-19%	35%	x
CC(=O)C1=C(O)C(=O)N(c2cc(C(C)(C)C)on2)C1c1ccc(Br)cc1 (stereo unspecified)	-37%	u	-15%	35%	45µM*
O=C(CSC1=NCCS1)NCc1ccco1	6%	18µM*	13%	-12%	12%[12.7 µM]
O=C(O)CN1CCCC1=Nc1ccccc1	89µM*	-15%	12%	38%	u
CCCCCn1c(=N)c(S(=O)(=O)c2ccccc2)cc2c(=O)n3cccc(C)c3nc21	5%	4%	x	31%	6%[59 µM]
COc1cccc(-c2nc(CS(=O)(=O)CC(=O)Nc3ccccc3Br)c(C)o2)c1	-13%	-1%	4%	19%	5%
Cc1sc2nc(CSc3nnc(Cc4cccs4)n3C3CCCCC3)[nH]c(=O)c2c1C	12%	-21%	-17%	37%	45µM*
CCN(CC)c1ccc(/C=N/Nc2nc3ccccc3[nH]2)c(O)c1	40µM*	50µM*	-27%	-16%	u
CC(OC(=O)CC1Sc2ccccc2NC1=O)C(=O)NC1CCCC1 (stereo unspecified)	2%	-12%	-12%	24%	13%
COc1ccccc1CC(=O)Nc1ccc2nc(Nc3cccc(C(F)(F)F)c3)cc(C)c2c1	6%	-3%	x	39%	9%[59 µM]
CCOc1ccc(S(=O)(=O)NCC(c2ccc(N(C)C)cc2)N2CCCC2)cc1 (stereo unspecified)	35µM*	u	x	-9%	20µM*
COc1cc(CNc2ccc3[nH]c(=O)[nH]c3c2)ccc1OCc1ccccc1	u	-30%	-14%	5%	32µM*
CCCNC(=O)OCc1cccnc1Sc1ccc(C)cc1	15%	45µM*	10%	4%	29%
SMILES	BAZ2B inh	JMJD2A Tudor	Sfp inh	HP1b binding inh	G9a inh
Cc1cc(C)cc(NC(c2cccc(Cl)c2)c2nnc(-c3ccccc3)o2)c1 (stereo unspecified)	-28%	-30%	x	13%	-7%[59 µM]
COc1ccc(S(=O)(=O)NC(C)C(=O)Nc2cccc(C(C)=O)c2)cc1 (stereo unspecified)	7%	-15%	-19%	11%	u
O=C(O)c1ccc(C(=O)Nc2cccc3cccnc23)cc1	x	u	x	-15%	x
O=S(=O)(O)c1cc(O)c2c(N=Nc3ccc(Nc4ccccc4)c4c(S(=O)(=O)O)cccc34)cc(S(=O)(=O)O)cc2c1	x	x	-7%	x	u
COc1ccc(CCC(C)Nc2cccc(F)c2)cc1 (stereo unspecified)	18%	57%	45µM*	142%	u
CCC(C)NCCOCCOc1ccc(Cl)cc1Br (stereo unspecified)	-22%	2.5µM*	50µM*	-19%	2.2µM*
CCN(CC)c1ccc(/C=N/Nc2nn[nH]n2)cc1	u	-19%	40µM*	28%	u
CC1=C(C(=O)O)N2C(=O)C(NC(=O)c3c(F)cccc3F)C2SC1 (stereo unspecified)	u	-3%	x	47%	45µM*
Cc1cccc(-c2nsc(SCC(=O)Nc3cc(C)on3)n2)c1	-2%	-5%	2%	3%	u
O=C(O)c1c[nH]c2c(C(F)(F)F)cccc2c1=O	u	25µM*	4%	32%	35µM*
COC(=O)CN1C(=O)[C@H]2[C@@H](c3ccc(C)o3)N3C(=O)CN(Cc4ccccc4)C(=O)[C@@]3(C)[C@H]2C1=O	-22%	-22%	45µM*	37%	45µM*
S=C(Nc1ccc(Cl)cc1)Nc1cccc2cnccc12	-38%	-21%	u	-19%	45µM*
CCNc1nc(CC)nc2c1oc1ccccc12	u	-19%	3%	11%	-46%[59 µM]
C/C(=N\Nc1nc2ccccc2s1)c1cccs1	u	u	-56%	-16%	-45%[59 µM]
NCCCC(N)(C(=O)O)C(F)F (stereo unspecified)	u	-2%	-8%	19%	7.1µM*!
COc1cc(CN2CCC(C)CC2)ccc1OCc1ccccc1	u	25µM*	-26%	u	u
Cc1ccc(C(=O)N2[C@@H]3CN(C)C(=O)[C@@]2(C)[C@H]2C(=O)N(C)C(=O)[C@@H]32)cc1	x	-20%	x	22%	x
Cc1n[nH]c(=S)n1/N=C/c1ccccc1OCc1ccc(Cl)cc1Cl	2%	-11%	4%	42%	13%[59 µM]
COc1ccccc1CN(C)C(=O)C(c1ccccc1)c1ccccc1	19%	1%	6%	55%	22%
CCN(C(=O)C1CCCCC1)c1nnc(-c2cccnc2)s1	u	u	-5%	52%	50µM*
N#CC1=C(N)Oc2cc(O)c(Cl)cc2C1c1cccnc1 (stereo unspecified)	-14%	-11%	-23%	2%	32µM*
COc1cccc(N2CC(C(=O)Nc3nnc(SCCC4OCCO4)s3)CC2=O)c1 (stereo unspecified)	-15%	-3%	-12%	17%	28µM*
Cc1cc(N2CCCCC2)nc2ccc(NC(=O)CCC(=O)N3CCN(c4ccccc4)CC3)cc12	5%	-33%	x	1%	4%[59 µM]
CC(=O)N1c2ccccc2C(=O)C1N1CCCCC1 (stereo unspecified)	4%	-8%	5%	45%	50µM*
CC(C)c1ccccc1NC(=O)COC(=O)c1c2c(nc3ccccc13)CCN(Cc1ccccc1)C2	-10%	-28%	-7%	9%	5%[59 µM]
COc1ccc(N2CC(C(=O)Nc3nnc(SCC(=O)N4CCOCC4)s3)CC2=O)cc1 (stereo unspecified)	-23%	-26%	50µM*	5%	35µM*

Assay outcomes deposited in PubChem BioAssay by National Center for Advancing Translational Sciences (NCATS).
